Data on 34 molecules can be found in PubChem BioAssay (NCATS).

Results filed as inconclusive are left out. Entries that show only a call come without a potency. Active and inactive are the calls of the source. Calls come from the whole dose curve; as a rule, active = well fitted curve in the direction sought with a large enough effect; inconclusive = small, poorly fitted or top-dose-only effect, or another doubt; inactive = no such curve, though single readings can be large; an effect the other way counts as inactive or inconclusive.

The nature of experiment [1]: qHTS for inhibitors of adenylyl cyclases using a fission yeast platform: a pilot screen against the NCATS LOPAC library (AID 1347410). In a few lines:
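Read-out: fbp1-GFP fluorescence by laser scanning cytometry (488 nm laser), a gain of signal when AC/cAMP-PKA signalling is inhibited. Strain CHP2027 expressing AC9, GNAS and PDE4D2; compounds at up to 57 µM; 18 h, 30C.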

Experiment [2] concerns the target Calcium and integrin-binding protein 1 (Homo sapiens) (UniProt Q99828). Nature of the experiment: Validation qHTS for Identification of Calcium Integrin Binding protein 1 (CIB1) Competitor (AID 1508618). An outline of the steps: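 Displacement of FITC-alphaIIb peptide (100 nM) from CIB1-GST (1 uM) is monitored by polarization in quantitative HTS format; buffer carries 5 mM CaCl2 and 125 mM NaCl at pH 7.4, incubations are at room temperature.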
For orientation: Quantitative high-throughput screening tests each substance at several concentrations.

Experiment [3] in a line: Primary qHTS for inhibitors of La Crosse Virus (LACV) - induced cell death in SH-SY5Y cells (AID 1508616). Note: potency is the fitted concentration of half-maximal effect. In a few lines:
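Readout was luminescence from ATPLite 1step added after a 6-day LACV infection (0.01 MOI) of SH-SY5Y cells that had received pin-transferred compound 24 hr after seeding.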

The nature of experiment [4]: Validation qHTS assay for inhibitors of Activation Induced Cytidine Deaminase (AID): UDG Counterscreen signal (AID 1347427). In a few lines: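 Counterscreen read of UDG activity (2 U/mL, 4/3x) in the FRET deamination format with AID (1 uM, 4/3x), DJC20/DJC23 substrates (250 nM, 4x), 4 h at room temperature. NaOH stop, fluorescence at 560 ex/665 em.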
Experiment [5] can be described thus: qHTS to identify inhibitors of the type 1 interferon - major histocompatibility complex class I in skeletal muscle: primary screen against the NCATS Pharmaceutical Collection (AID 1347407).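 Note: luminescence of HiBiT knocked into endogenous HLA-B as interferon-induced MHC class I level.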 An outline of the steps:
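HLA-B HiBiT myoblasts, dexamethasone-free growth medium + 4 ng/ml IFN-b; compounds pinned 1 h after seeding, […] from 46 uM; 24 h, 37 C, 5% CO2; lytic HiBiT detection, 10 min RT, luminescence.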

Experiment [6] concerns the target Calcium and integrin-binding protein 1 (Homo sapiens) (UniProt Q99828). Nature of the experiment: Primary qHTS for Identification of Calcium Integrin Binding Protein 1 (CIB1) Competitor (AID 1508620). Note: potency is the fitted concentration of half-maximal effect. An outline of the steps:
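Fluorescence polarization competition: GST-tagged CIB1 (1 uM final) preincubated with compound 15 min at room temperature, then FITC-labelled alphaIIb peptide (100 nM final) added. After 15 min at room temperature, polarization read at Ex 480/Em 540.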

Experiment [7] can be described thus: qHTS to identify inhibitors of the type 1 interferon - major histocompatibility complex class I in skeletal muscle: primary screen against the NCATS Mechanism Interrogation Plate v5.0 (MIPE) Libary (AID 1347411). Note: nearly all actives have a fitted effect of over 65% in size. Note: potency is the fitted concentration of half-maximal effect. An outline of the steps: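 Cells were genome-edited human myoblasts carrying a HiBit tag on endogenous HLA-B. They were treated with IFN-beta (4.0 ng/ml) and titrated compounds (top 46 uM) for 24 hrs before lytic HiBiT detection.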

In experiment [8] the target is Single-stranded DNA cytosine deaminase (Homo sapiens) (UniProt Q9GZX7). Nature of the experiment: Validation qHTS assay for inhibitors of Activation Induced Cytidine Deaminase (AID): AID signal (AID 1347429). Note: potency is the fitted concentration of half-maximal effect. An outline of the steps:
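In this coupled qHTS, AID deaminates a FRET-labelled ssDNA substrate in the presence of UDG over 4 hr at room temperature. Compounds span up to 114 uM final.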

The target in experiment [9] is Protein phosphatase 1D (Homo sapiens) (UniProt O15297). Nature of the experiment: Rhodamine-PBP qHTS Assay for Modulators of WT P53-Induced Phosphatase 1 (WIP1) (AID 1347425). In a few lines:
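5 nM WIP1 + 10 uM Rh-PBP, 50 mM Tris pH 7.5, 30 mM MgCl2, 1 mM TCEP, 0.1 mM EGTA, BSA; cpds pinned, 1 hr RT; + 10 uM phosphopeptide; fluorescence 1-min reads x 11 min; delta = f1 - f0.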

For experiment [10] the target is unchanged. Description: RapidFire Mass Spectrometry qHTS Assay for Modulators of WT P53-Induced Phosphatase 1 (WIP1) (AID 1347424).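 Note: amount of dephosphorylated VEPPL-S-QETFS peptide product formed by WIP1; series mostly up to about 63 µM.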 In a few lines: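 10 nM WIP1 preincubated with compounds 1 hr at room temperature in pH 7.5 Tris buffer with 30 mM MgCl2, 1 mM TCEP; 2 uM VEPPL-pS-QETFS phosphopeptide for 5 min, formic acid quench; dephosphorylated product quantified by RapidFire MS against labelled standard.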

Calcium and integrin-binding protein 1 (Homo sapiens), sequence (Q99828 whole entry, looked up): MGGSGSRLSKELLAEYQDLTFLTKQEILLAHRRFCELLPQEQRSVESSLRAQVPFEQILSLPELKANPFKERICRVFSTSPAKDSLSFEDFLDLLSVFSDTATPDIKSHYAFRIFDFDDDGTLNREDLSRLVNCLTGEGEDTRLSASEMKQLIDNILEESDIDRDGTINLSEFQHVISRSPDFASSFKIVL
Protein phosphatase 1D (Homo sapiens), sequence (O15297 whole entry, looked up): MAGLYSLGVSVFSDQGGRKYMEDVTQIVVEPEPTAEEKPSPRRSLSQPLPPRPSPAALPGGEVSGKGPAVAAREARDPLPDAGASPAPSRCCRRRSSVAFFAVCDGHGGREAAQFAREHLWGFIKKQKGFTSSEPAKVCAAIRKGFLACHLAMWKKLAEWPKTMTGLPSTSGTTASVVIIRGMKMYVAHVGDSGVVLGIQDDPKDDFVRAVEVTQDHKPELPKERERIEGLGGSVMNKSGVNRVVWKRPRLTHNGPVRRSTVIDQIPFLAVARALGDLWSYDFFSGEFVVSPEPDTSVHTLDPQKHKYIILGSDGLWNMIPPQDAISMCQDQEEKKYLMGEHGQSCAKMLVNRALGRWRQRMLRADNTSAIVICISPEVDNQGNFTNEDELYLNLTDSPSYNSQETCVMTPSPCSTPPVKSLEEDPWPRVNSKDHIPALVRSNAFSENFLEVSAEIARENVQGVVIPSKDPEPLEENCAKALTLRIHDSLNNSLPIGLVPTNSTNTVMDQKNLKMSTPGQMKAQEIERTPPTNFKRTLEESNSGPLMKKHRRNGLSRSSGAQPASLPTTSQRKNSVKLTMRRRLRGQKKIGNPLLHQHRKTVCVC
Single-stranded DNA cytosine deaminase (Homo sapiens), sequence (Q9GZX7 whole entry, looked up): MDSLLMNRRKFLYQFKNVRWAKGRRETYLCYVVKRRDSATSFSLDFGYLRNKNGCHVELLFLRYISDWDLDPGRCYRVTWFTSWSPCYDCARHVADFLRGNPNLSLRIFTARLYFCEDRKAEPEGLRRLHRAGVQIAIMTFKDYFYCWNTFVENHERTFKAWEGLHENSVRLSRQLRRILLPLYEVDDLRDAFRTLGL

For the molecule `Nc1nc(OCC2CCCCC2)c2[nH]cnc2n1`, the result in experiment [1] and in [2] was inactive.

For the molecule `C=C[C@@H]1CN2CC[C@@H]1C[C@H]2[C@H](O)c1ccnc2ccc(OC)cc12`, the outcome in experiment [1] was inactive. The Potency result in [3] was “inactive”.

Turning to `C=C[C@H]1CN2CC[C@@H]1C[C@@H]2[C@@H](O)c1ccnc2ccc(OC)cc12`, in experiment [1], the call was inactive. Further, the Potency result in experiment [3] is “inactive”.

For the molecule `c1cnc2c(c1)ccc1cccnc12`, the outcome in experiment [1] and in experiment [2] was inactive. Besides, in [4], the Potency entry is “inactive”.

As to `CCCC(=O)OC[C@@H](OC(=O)CCC)[C@@H](OC(=O)CCC)[C@H](Cn1c2nc(=O)[nH]c(=O)c-2nc2cc(C)c(C)cc21)OC(=O)CCC`, the Potency result in experiment [5] was “inactive”. Besides, in experiment [6], the Potency was 2.82 µM (active).

For `C#C[C@]1(O)CC[C@H]2[C@@H]3CCC4=Cc5oncc5CC4(C)[C@H]3CCC21C` (some centres undefined), in experiment [1], the outcome was inactive. Further, the Potency entry in experiment [3] is “inactive”.

Turning to `COC(=O)C1=C(C)NC(C)=C(C(=O)OC)C1c1cccc(NC(=O)NCCCN2CCC(c3cccc(OC)c3)CC2)c1`, the result in [1] and in experiment [2] was inactive. The Potency entry in experiment [6] was “inactive”.

With `CCOC(=O)N1CCN(/[N+]([O-])=N/Oc2ccc([N+](=O)[O-])cc2[N+](=O)[O-])CC1`, the outcome in experiment [1] was inactive. In addition, the Potency in experiment [7] was 20.8 µM (active). For the same molecule, the Potency entry in experiment [4] and in experiment [8] was “inactive” throughout.

For `CCCCCCCCCCCCCCCCCC(=O)OC(CC(=O)O)C[N+](C)(C)C` (centres undefined), the outcome in experiment [1] and in [2] was inactive. The Potency entry in [4], in [8] and in experiment [3] was “inactive” throughout.

Turning to `CC12C(=O)OC(=O)C1(C)C1CCC2O1` (centres undefined), the result in experiment [1] and in experiment [2] was inactive. In addition, the Potency result in experiment [4] and in experiment [8] was “inactive” in each case.

As for `CN(C)c1ccc(/C=C2\C(=O)Nc3ccccc32)cc1`, the result in experiment [1] and in experiment [2] was inactive. The Potency result in experiment [4], in [8] and in experiment [3] was “inactive” each time.

As to `CCN(CC)CCCCNc1ncc2cc(-c3c(Cl)cccc3Cl)c(NC(=O)NC(C)(C)C)nc2n1`, the outcome in experiment [1] and in experiment [2] was inactive. In experiment [6], the Potency result was “inactive”.

`COc1cc(OC)c(/C=C2/C(=O)Nc3ccccc32)c(OC)c1`: the outcome in experiment [1] and in experiment [2] was inactive. For the same molecule, the Potency result in experiment [4] and in experiment [8] was “inactive” throughout. In experiment [3], the Potency is 0.891 µM (active).

As to `COc1cc(OC)cc(-c2cc3cnc(N)nc3nc2NC(=O)NC(C)(C)C)c1`, the molecule was called inactive in experiment [1] and in [2].

`COC1=C(OC)C(=O)c2ccccc2C1=O`: the molecule was called inactive in experiment [1] and in experiment [2]. The Potency in experiment [8] was 50.1 µM (active). In [3], the Potency result is “inactive”.

Regarding `NS(=O)(=O)C#Cc1ccccc1`, the molecule was called inactive in experiment [1] and in experiment [2]. In addition, the Potency entry in experiment [4] and in experiment [8] was “inactive” each time.

Consider `CC[C@@H](C)[C@H]1O[C@]2(CC[C@H]1C)C[C@@H]1C[C@@H](CC=C(C)[C@@H](O[C@H]3C[C@H](OC)[C@@H](O[C@H]4C[C@H](OC)[C@@H](O)[C@H](C)O4)[C@H](C)O3)[C@@H](C)C=CC=C3CO[C@@H]4[C@H](O)C(C)=C[C@@H](C(=O)O1)[C@]34O)O2`, for which the molecule was called inactive in experiment [1] and in experiment [2]. Further, the Potency entry in experiment [4] and in [8] was “inactive” each time.

In the case of `COc1ccc(/C=C/c2nc(NCCCN(C)C)c3ccccc3n2)cc1`, the molecule was called inactive in experiment [1] and in experiment [2].

In the case of `O=c1cc(-c2ccccc2)oc2ccccc12`, the molecule was classed as inactive in experiment [9]. For the same molecule, the Potency result in [3] and in [6] was “inactive” each time.

With `COc1cc2nc(N3CCN(C(=O)OCc4ccccc4)C(C(=O)NC(C)(C)C)C3)nc(N)c2cc1OC` (centres undefined), the Potency entry in experiment [4], in [8] and in [3] was “inactive” in each case.

For the molecule `CCCCCC(O)c1cccc(OCc2ccc3ccccc3n2)c1` (centres undefined), the Potency result in experiment [4] and in experiment [8] was “inactive” each time.

Take `CCCCCCCCCCCCCCCCCCNC(=O)OCC(COP(=O)([O-])OCC[n+]1ccsc1)OC` (centres undefined): the Potency entry in experiment [4], in [8] and in [3] was “inactive” throughout.

Take `CN1CCc2cc(O)c(O)cc2C(c2ccccc2)C1` (centres undefined): the Potency entry in experiment [4] and in [8] was “inactive” throughout.

With `O=c1[nH]c2ccccc2n1CCCN1CCN(C(c2ccccc2)c2ccccc2)CC1`, the Potency entry in experiment [10] and in experiment [6] was “inactive” in each case. Also, the call in [9] was inactive.

For the molecule `CO/S(=N\S(=O)(=O)c1ccc(Cl)cc1)c1ccc([N+](=O)[O-])cc1` (centres undefined), the Potency result in experiment [4] and in experiment [8] was “inactive” in each case.

Turning to `[O-][n+]1ccccc1SSc1cccc[n+]1[O-]`, the Potency result in [10] and in experiment [6] was “inactive” each time. In [9], the outcome was inactive.

Take `COc1cc(CNC(=O)CCCC/C=C/C(C)C)ccc1O`: the Potency entry in experiment [7] and in experiment [6] was “inactive” each time.

Regarding `CN(C)c1ccc(C(=C2C=CC(=[N+](C)C)C=C2)c2ccccc2)cc1`, the Potency result in [10] was “inactive”.

With `CCCCCCCCCCCCCCCCCC(=O)NCC(COP(=O)([O-])OCC[N+](C)(C)C)OCC` (centres undefined), the Potency result in experiment [4] and in [8] was “inactive” throughout.

With `CCCC1(C)C(C#N)(C#N)C1(C#N)C#N`, the Potency entry in experiment [4] and in [8] was “inactive” throughout.

Turning to `COC(=O)C1=C(C)NC(C)=C(C(=O)OCC(C)C)C1c1ccccc1[N+](=O)[O-]` (centres undefined), the call in [9] was inactive. Moreover, the Potency result in [3] and in [6] was “inactive” in each case.

As to `CCNC(=O)[C@H]1O[C@@H](n2cnc3c(N)nc(NCCc4ccc(CCC(=O)O)cc4)nc32)[C@H](O)[C@@H]1O`, the Potency result in experiment [7], in experiment [4], in experiment [8] and in experiment [6] was “inactive” each time.

As to `N#C/C(=C\c1ccc(O)c(O)c1)C(=O)NCc1ccccc1`, the Potency entry in [7], in experiment [4] and in experiment [8] was “inactive” throughout.

Take `CN(C)c1ccc(N=NS(=O)(=O)O)cc1`: the call in [9] was inactive. For the same molecule, the Potency result in experiment [3] and in experiment [6] was “inactive” each time.
